Bioassay records as filed in PubChem BioAssay.
Giardia kill: kills Giardia lamblia; Giardia lamblia trophozoite viability; activity change, % at 7.66 µM, hits read low; hit rate 0.15% among 340,000; AID 540267; in the data active means activity change below about -80%; inconclusive means between about -30% and that limit;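 further: parasites exposed to compound for two days anaerobically before the ATP read; on the % scale 0 is the no-effect control and ±100 the full control effect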
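Viability, read as ATP luminescence: trophozoites at 100 cells/well, compound added, 48 hrs anaerobic at 37 deg C, then 15-30 min room-temperature development before reading.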
S2 tox: reduces viability in counter-screen for ATXN expression inhibitors; Potency, µM (top dose mostly 56.7 µM), usual class: cytotoxic; S2 cells (HEK-293 line with an ATXN2-luciferase reporter) viability, CellTiter-Fluor protease fluorescence, 24 h; hit rate 0.49% among 400,000; further: potency means the concentration at half of the fitted maximal effect; nearly all actives have a fitted effect of over 40% in size
ATXN2 expr inh: ATXN2 expression inhibition | HEK-293 ATXN2-luciferase reporter, luminescence, 24 h | Potency, µM (top dose mostly 57 µM), for inactives: top-dose activity change, negative = inhibition, hits mostly inhibitors | hit rate 0.72% among 360,000; further: potency means the concentration at half of the fitted maximal effect; on the % scale 0 is the no-effect control and ±100 the full control effect; nearly all actives have a fitted effect of over 55% in size
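qHTS (up to 57 uM final) was run with 24 h compound exposure of reporter cells at 37 °C. Each well was multiplexed: SteadyGlo luminescence measured ATXN2-luciferase expression after a fluorogenic Gly-Phe-AFC viability readout (25 uM final).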
TGFb inhibitor: blocks TGF-b signaling; hit rate 1.2% among 410,000; HepG2 CAGA-GFP TGF-b/SMAD3 reporter, GFP fluorescence, 18 h; TGF-beta stimulated, 500 pg/mL final; Potency, µM (top dose mostly 46.1 µM), for the others: at the top dose activity, negative = inhibition, hits mostly inhibitors; further: potency means the concentration at half of the fitted maximal effect; on the % scale 0 is the no-effect control and ±100 the full control effect; nearly all actives have a fitted effect of over 65% in size
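Inhibition was scored as loss of TGF-beta-induced (500 pg/mL final, 18 hours, 37 degrees C) GFP in HEPG2 cells carrying a CAGA-GFP reporter, in DMEM with 1% FBS. Well GFP was summed per cell; Activity was normalised to unstimulated and stimulated DMSO wells, then concentration-response fitting.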
uPA surface inh: cell surface uPA generation inhibition | cell surface uPA generation assay, qHTS | Potency, µM (top dose mostly 38.3 µM), for the others: at the highest dose activity change, negative = inhibition, usual class: inhibitors | hit rate 0.31% among 330,000; active means well fitted inhibition curve with a large enough effect; inconclusive means small, poorly fitted or top-dose-only effect; inactive means no such curve, though single readings can be large or run the other way; tested in mouse RAW 264.7 cells; further: potency means the concentration at half of the fitted maximal effect; on the % scale 0 is the no-effect control and ±100 the full control effect; nearly all actives have a fitted effect of over 55% in size
HepG2 viability: HepG2 cytotoxicity, counter-screen for TGF-b inhibitors; AID 588856; hit rate 0.76% among 410,000; HepG2 CAGA-GFP viability, ATP luminescence, 18 h; Potency, µM (doses to about 46.1 µM), without a hit: at the top dose activity change, negative = cytotoxicity, hits mostly cytotoxic; further: potency means the concentration at half of the fitted maximal effect
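HepG2 CAGA-GFP cells (1000/well, DMEM with 1% FBS) received compound, then TGF-beta at 500 pg/mL final, and were incubated 18 hours at 37 degrees C. Viability was read by CellTiter-Glo luminescence. Media-only wells were set as complete cell-killing and DMSO as no toxicity.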
Starred values were filed as active, the others as inactive; i = inactive; u = inconclusive; x = not tested or not shown; [ ] = remark or other dose. Most compounds without a hit are left out; they make up all but 2.6% or so of the library. Unless noted, the call rests on the fitted dose curve; in most records, active means well fitted curve in the direction sought with a large enough effect; inconclusive means small, poorly fitted or top-dose-only effect, or another doubt; inactive means no such curve, though single readings can be large; an effect the other way counts as inactive or inconclusive.

SMILES	Giardia kill	S2 tox	ATXN2 expr inh	TGFb inhibitor	uPA surface inh	HepG2 viability
O=c1[nH]cnc2c1ncn2[C@H]1C[C@H](O)[C@@H](CO)O1	-9	x	x	0%	x	-2%
CCCCCCCCC[n+]1cccc2c3ccccc3ccc21	2	i	2.2µM*	1.8µM*	-21%	16µM*
NS(=O)(=O)c1ccc(CCNc2nc3c(-c4cccc(F)c4)nnn3c3ccc(Cl)cc23)cc1	x	i	0%	u	x	8.9µM*
Cc1ccc(S(=O)(=O)c2ncccc2[N+](=O)[O-])cc1	u	5µM*	x	2.5µM*	4µM*	-12%
Cc1cc(C)c(NC(=O)Nc2ccccc2C)c(Cl)c1	3	i	x	-7%	2%	1.3µM*
Cc1cc(NC(=O)CSc2cn(CCNC(=O)c3ccc(Cl)cc3)c3ccccc23)no1	-11	19µM*	0%	-6%	-17%	-30%
Cc1ccc(S(=O)(=O)n2cc(C=O)c3ccccc32)cc1	26	i	u	u	-1%	-30%
Cc1ccc(CN2CCC(=O)N(Cc3ccccn3)CC2)c(C)c1	x	i	x	x	x	x
Cc1cc(C(C)Nc2ccccc2)c2nc(N3CCOCC3)cc(=O)n2c1 (stereo not given)	x	x	4%	x	x	x
CC(C)(C)NC(=O)CCN(/N=C/c1ccc([N+](=O)[O-])o1)C1=NS(=O)(=O)c2ccccc21	-92*	u	u	u	-17%	-10%
Cc1ccc(C(=O)NCc2ccc3c(c2)CCN3C(=O)c2ccc(C)cc2)cc1	x	x	x	-22%	x	-23%
C[C@@H]1CC[C@@]2(OC1)O[C@H]1C[C@H]3[C@@H]4CC[C@H]5C[C@@H](O)CC[C@]5(C)[C@H]4CC(=O)[C@]3(C)[C@H]1[C@@H]2C	x	i[5.17 µM]	8%[5.55 µM]	x	x	x
Cc1cccc(-c2cc3nc(C)cc(NCCCN(C)C)n3n2)c1	-3	i	-6%	22%	-4%	-34%
COC(=O)C1C(=O)c2c([nH]c(C(=O)OCC3CCCO3)c2C)CC1C (stereo not given)	-17	i	4%	29%	13µM*	13%
NS(=O)(=O)c1ccc(NC2=CC(=O)C(=O)c3ccccc32)cc1	-21	i	u	8.9µM*	4%	-55%
Nc1cc(C(=O)O)c(N)c2c1C(=O)c1ccccc1C2=O	-25	14µM*	u	u	-4%	-11%
Cc1ccc(-c2n[nH]c3c2C(c2cccs2)N(c2ccc(Cl)cc2)C3=O)cc1 (stereo not given)	x	u	u	11µM*	x	13µM*
Cc1ccc(S(=O)(=O)C2(C(=O)Nc3ccc(Cl)c(C(F)(F)F)c3)CC2)cc1	x	u	-18%	11µM*	x	-50%
CCC(=O)N(C1=C(NC(C)C)C(=O)c2ccccc2C1=O)C(C)C	-3	i	-22%	u	9%	-35%
CC1=C(C(=O)N(C(C)C)C(C)C)CC(CC(=O)NC(c2ccccc2)c2ccccc2)C(=O)N1CCC1=CCCCC1 (stereo not given)	x	x	0%	11µM*	x	-27%
COc1ccccc1CNc1nc(NCc2cccs2)nc2ccsc12	x	u	u	11µM*	x	-34%
O=C(CCS(=O)(=O)c1ccccc1)Nc1nc2cc3c(cc2s1)OCCO3	-12	i	25%	13µM*	-5%	-87%
O=c1cc(N2CCN(c3ccccc3)CC2)[nH]c(=O)n1C1CCCCC1	22	i	5µM*	-27%	-5%	-25%
COc1ccc(S(=O)(=O)N(CC(=O)NC(C)c2ccccc2)c2ccc(C)cc2)cc1OC (stereo not given)	x	22µM*	u	u	x	22µM*
O=[N+]([O-])c1ccc(C=Nc2cccc3ccccc23)s1	1	u	-10%	16µM*	-15%	25µM*
SMILES	Giardia kill	S2 tox	ATXN2 expr inh	TGFb inhibitor	uPA surface inh	HepG2 viability
CCOc1ccccc1CNc1ccc(O)cc1	-7	u	3%[11.3 µM]	16µM*	3%	-78%
C[C@H]1CCCCO[C@H](CN(C)C(=O)C2CCCCC2)[C@@H](C)CN([C@@H](C)CO)C(=O)c2cc(NC(=O)NC3CCCCC3)ccc2O1	x	25µM*	-5%	-3%	x	-21%
CCOC(=O)[C@]12Cc3c(cc(OC)c(OC)c3OC)[C@H]1N(Cc1ccccc1)C(=O)c1cc(OC)ccc12	x	11µM*	20µM*	x	x	x
FC(F)(F)c1cccc(Sc2nc(-c3ccccc3)nnc2C(F)(F)F)c1	5	28µM*	u	-37%	-2%	0%
CCOc1cc(-c2c(C#N)c(N)nc3c2CCc2ccccc2-3)ccc1O	7	u	43%	u	-8%	13µM*
O=C(NCc1ccco1)c1ccc([N+](=O)[O-])o1	-81*	i	3%	7%	-7%	0%
CCOc1cc(/C=N/NC(=O)Cc2ccc(C(F)(F)F)cc2[N+](=O)[O-])c(Br)cc1OC	4	u	u	-9%	-4%	-10%
CCOc1ccc(NC2=C(OC)C(=O)c3ccccc3C2=O)cc1	-5	u	-4%	11µM*	0%	-83%
Clc1ccc(-c2nn3c(-c4cc(-c5ccccc5)n[nH]4)nnc3s2)cc1	2	x	x	-3%	x	-9%
COc1ccc(S(=O)(=O)N(CC(=O)NCc2ccccc2)c2ccc(C)cc2)cc1OC	x	x	u	u	x	-99%
COc1ccc(-c2nc3cc(C)c(Br)c(C)n3c2CC(C)(C)C)cc1OC	x	i	11%	u	x	-13%
O=S(=O)(c1ccc(Cl)cc1)N1CCN(c2nc(-c3ccccc3)nc3ccccc23)CC1	6	x	x	11%	x	-3%
Cc1ccc(OCc2ccc(-c3nc(C#N)c(NCc4cccnc4)o3)o2)cc1	x	u	u	-27%	x	-24%
CC(=O)c1ccsc1B(O)O	-13	x	x	-11%	x	-2%
O=C(NCc1ccccc1C(F)(F)F)c1cccc2c1C(=O)c1ccc(N3CCC(N4CCCCC4)CC3)cc1S2(=O)=O	x	u	28µM*	-8%	x	-41%
Cc1ccc(F)cc1NC(=O)Nc1cc(C(C)(C)C)nn1C	7	i	-15%	-2%	6%	6%
Cc1cc(C)c(C#N)c(Sc2nc(C)c([N+](=O)[O-])c(C)c2C#N)n1	x	20µM*	22µM*	u	x	13µM*
Cc1ccc(C(=O)N(Cc2nnc(-c3ccccc3Cl)o2)C2CC2)o1	x	i	x	-3%	x	10µM*
CN(C)C(=O)c1ccc(N=Nc2c(O)c3ccccc3[nH]c2=O)cc1	-29	u	-34%	15%	-10%	11µM*
COc1ccc(-c2nnc(OC)c3ccccc23)cc1	3	i	x	1%	6%	-8%
CCOc1cc(/C=N\NC(=O)c2ccc(NC(=O)CC)cc2)ccc1OC(=O)c1ccccc1	9	u	20µM*	0%	-3%	-2%
CCC1CN(CCNC(=O)c2ccnc(Cl)c2)Cc2cc(OC)ccc2O1 (stereo not given)	x	i	x	x	x	x
CCCN1CNc2c(c(=O)[nH]c(=S)n2CCC(C)(C)C)C1	2	x	x	x	x	x
Cc1ccccc1C(=O)Nc1nnc(S(=O)(=O)N(C)Cc2ccc(Cl)cc2)s1	x	x	x	u	x	-31%
Cc1ccccc1Nc1c(-c2ccncc2)nc2ccc(Cl)cn12	2	u	-4%	16µM*	u	18µM*
